# Where a name gives a salt, the structure may show the parent alone.
# What was measured:
# Details in all cases: 20 µM; incubation time: 27 h, anaerobic, 37 °C;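 for the amine columns active = adjusted P below 0.05 in both replicates with a change the same way and a mean fold change under 0.8 or over 1.25; inactive = the rest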
# [1] = tested on: Clostridium sporogenes DSM 1664; assay: growth (OD595) fold change vs plate DMSO controls (fold change (ratio)); higher = more growth
# Summary of the method: (§1)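 To obtain OD, 595 nm absorbance readings were blank-subtracted, corrected for compound background using 20 µM compound solutions in water, and multiplied by a calibration factor of 5. They came from 96-well mGAM cultures grown anaerobically for 27 h at 37 °C and shaken before reading. Growth is the fold change relative to the median of plate DMSO controls. Two biological replicates were averaged, and fold changes above 1.5 were set to NA.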
# [2] = tested on: Escherichia coli IAI1; assay: as above
# Summary of the method: as §1
# [3] = tested on: Klebsiella aerogenes DSM 30053; assay: as above
# Summary of the method: as §1
# [4] = tested on: Ruminococcus gnavus DSM 108212; assay: as above
# Summary of the method: as §1
# [5] = tested on: Klebsiella aerogenes DSM 30053; assay: fold change of Histamine concentration vs plate DMSO controls (fold change (ratio)); higher = more amine produced, active = hit call of the paper (significant change in both replicates, either direction)
# Summary of the method: (§2)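 Each value is the fold change relative to DMSO-only wells on the same plate. Four gut bacterial strains were grown anaerobically in mGAM at 37 °C for 27 h in 80 µL wells, starting at OD 0.1 before a 1:1 dilution, with compounds at 20 µM final (sweeteners 50 µM). Whole cultures were extracted with cold acetonitrile/methanol containing 0.1% formic acid, centrifuged, and amines were quantified by LC–triple-quadrupole MS (dynamic MRM) against external calibration curves with within-batch drift correction. Values are means of 2 biological replicates.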
# [6] = tested on: Clostridium sporogenes DSM 1664; assay: fold change of Tryptamine concentration vs plate DMSO controls (fold change (ratio)); higher = more amine produced, active = hit call of the paper (significant change in both replicates, either direction)
# Summary of the method: as §2
# [7] = tested on: Ruminococcus gnavus DSM 108212; assay: as above
# Summary of the method: as §2
# [8] = tested on: Escherichia coli IAI1; assay: fold change of Putrescine concentration vs plate DMSO controls (fold change (ratio)); higher = more amine produced, active = hit call of the paper (significant change in both replicates, either direction)
# Summary of the method: as §2
# [9] = tested on: Klebsiella aerogenes DSM 30053; assay: as above
# Summary of the method: as §2
# [10] = tested on: Escherichia coli IAI1; assay: fold change of Cadaverine concentration vs plate DMSO controls (fold change (ratio)); higher = more amine produced, active = hit call of the paper (significant change in both replicates, either direction)
# Summary of the method: as §2
# [11] = tested on: Klebsiella aerogenes DSM 30053; assay: as above
# Summary of the method: as §2
# [12] = tested on: Ruminococcus gnavus DSM 108212; assay: fold change of 2-Phenylethylamine concentration vs plate DMSO controls (fold change (ratio)); higher = more amine produced, active = hit call of the paper (significant change in both replicates, either direction)
# Summary of the method: as §2
Structure (SMILES),growth [1],growth [2],growth [3],growth [4],fold change of Histamine concentration [5],fold change of Tryptamine concentration [6],fold change of Tryptamine concentration [7],fold change of Putrescine concentration [8],fold change of Putrescine concentration [9],fold change of Cadaverine concentration [10],fold change of Cadaverine concentration [11],fold change of 2-Phenylethylamine concentration [12]
CCN(CC)N=O [NDEA (N-nitrosodiethylamine)],1.13,1.04,1.09,1.04,0.928 (inactive),1 (inactive),1.01 (inactive),1.01 (inactive),0.999 (inactive),1.03 (inactive),1.01 (inactive),1.01 (inactive)
O=C(CCCN1CCC2(CC1)C(=O)NCN2c1ccccc1)c1ccc(F)cc1 [Spiperone],0.864,0.96,0.968,0.921,1.01 (inactive),0.991 (inactive),1.01 (inactive),1.02 (inactive),1.01 (inactive),1.01 (inactive),0.998 (inactive),1.04 (inactive)
CN1C[C@H](CNC(=O)OCc2ccccc2)C[C@@H]2c3cccc4c3c(cn4C)C[C@H]21 [Metergoline],1.1,1.09,1.03,1.03,0.987 (inactive),0.943 (inactive),0.94 (inactive),1.04 (inactive),0.996 (inactive),1.08 (inactive),1 (inactive),0.967 (inactive)
COc1ccc(C(=CC(=O)N2CCOCC2)c2ccc(Cl)cc2)cc1OC (mixture of isomers),1.18,1.01,1.01,0.966,1.01 (inactive),1.11 (inactive),1.08 (inactive),0.946 (inactive),0.965 (inactive),0.929 (inactive),1.06 (inactive),1.09 (inactive)
C[N+](C)(C)CCCCCCCCCC[N+](C)(C)C [Decamethonium bromide],0.947,0.999,1,1.01,0.907 (inactive),1.13 (inactive),1.13 (inactive),0.923 (inactive),0.933 (inactive),0.877 (inactive),1.08 (inactive),1.11 (inactive)
CC(C)(C)NCC(O)c1cc(Cl)c(N)c(Cl)c1 (stereo not drawn) [Clenbuterol hydrochloride],1.03,1.02,1.01,1.13,0.983 (inactive),0.986 (inactive),1.02 (inactive),0.991 (inactive),0.983 (inactive),0.987 (inactive),1 (inactive),1.02 (inactive)
O=C(O)COc1ccc(Cl)cc1Cl,0.956,1.01,1.07,1.22,0.958 (inactive),1.02 (inactive),0.967 (inactive),1 (inactive),1 (inactive),0.996 (inactive),1.01 (inactive),0.929 (inactive)
CCC(CC)Nc1c([N+](=O)[O-])cc(C)c(C)c1[N+](=O)[O-],1.11,1.01,0.983,1.02,1.07 (inactive),1.04 (inactive),0.998 (inactive),0.991 (inactive),1.01 (inactive),1.01 (inactive),0.992 (inactive),1.01 (inactive)
C[N+]1(C)CCCC(OC(=O)C(O)(c2ccccc2)c2ccccc2)C1 (stereo not drawn) [Mepenzolate bromide],0.917,0.957,1.02,0.882,0.962 (inactive),1 (inactive),1.03 (inactive),0.871 (inactive),1.02 (inactive),1.03 (inactive),1.01 (inactive),1.02 (inactive)
CC(C)C[C@H]1C(=O)N2CCC[C@H]2[C@]2(O)O[C@](NC(=O)[C@@H]3C=C4c5cccc6[nH]c(Br)c(c56)C[C@H]4N(C)C3)(C(C)C)C(=O)N12 [Bromocryptine mesylate],1.19,1.05,1.11,1.06,0.914 (inactive),0.868 (inactive),1.03 (inactive),1.03 (inactive),0.98 (inactive),1.04 (inactive),1.01 (inactive),1 (inactive)
C[N+]1(C)CCCCC1,1,1.08,1.02,1.04,1.01 (inactive),0.957 (inactive),1.03 (inactive),1 (inactive),1.01 (inactive),0.995 (inactive),1.02 (inactive),1.05 (inactive)
CC1(C)C(C=C(Cl)Cl)C1C(=O)OC(C#N)c1ccc(F)c(Oc2ccccc2)c1 (mixture of isomers),0.877,1.01,0.965,1,1.09 (inactive),0.985 (inactive),0.996 (inactive),0.971 (inactive),1.03 (inactive),1.09 (inactive),1.02 (inactive),1.02 (inactive)
Oc1cc(Cl)ccc1Oc1ccc(Cl)cc1Cl [Triclosan],0.874,0.0332,0.299,1.21,0.0779 (active),0.699 (inactive),0.715 (active),0.258 (active),0.248 (active),1.13 (inactive),0.828 (inactive),0.734 (active)
CCCN(CCOc1c(Cl)cc(Cl)cc1Cl)C(=O)n1ccnc1,1.07,0.976,1.01,0.951,1.02 (inactive),1.05 (inactive),1.02 (inactive),1 (inactive),1.01 (inactive),1.02 (inactive),0.998 (inactive),1.04 (inactive)
CCC1(C2=NCCN2)Cc2ccccc2O1 (stereo not drawn) [Efaroxan hydrochloride],1.05,1.05,0.982,1.08,0.992 (inactive),0.939 (inactive),1.03 (inactive),0.97 (inactive),1.01 (inactive),1.06 (inactive),0.997 (inactive),1.01 (inactive)
O=C(NCCc1ncc(C(F)(F)F)cc1Cl)c1ccccc1C(F)(F)F,1.04,1.04,1.16,1.22,0.918 (inactive),0.969 (inactive),1.04 (inactive),0.983 (inactive),1.03 (inactive),0.972 (inactive),1.04 (inactive),1.02 (inactive)
O=C(O)C(F)(F)C(F)(F)C(F)(F)C(F)(F)C(F)(F)C(F)(F)C(F)(F)C(F)(F)F [PFNA (Perfluorononanoic acid)],1.04,1,1.01,1.05,1.01 (inactive),0.955 (inactive),0.968 (inactive),1.01 (inactive),0.994 (inactive),1.03 (inactive),0.982 (inactive),0.915 (inactive)
CCC1(c2cccc(O)c2)CCCCN(C)C1 (stereo not drawn) [Meptazinol hydrochloride],0.881,1.03,1.02,1.01,0.983 (inactive),1.06 (inactive),0.997 (inactive),1.03 (inactive),1 (inactive),1.01 (inactive),1.01 (inactive),0.997 (inactive)
C#CCN(C)[C@H](C)Cc1ccccc1 [Selegiline hydrochloride],0.986,1.05,1.02,0.963,0.982 (inactive),1.11 (inactive),1.05 (inactive),1.07 (inactive),0.975 (inactive),1.03 (inactive),1.01 (inactive),1.06 (inactive)
CC(NC(C)(C)C)C(=O)c1cccc(Cl)c1 (stereo not drawn) [Bupropion hydrochloride],0.957,1.01,0.949,1.02,1.08 (inactive),0.987 (inactive),1.08 (inactive),1.02 (inactive),0.995 (inactive),1 (inactive),0.97 (inactive),1.12 (inactive)
NCCCNCCSP(=O)(O)O [Amifostine],0.94,1,1.12,1.38,0.978 (inactive),1.01 (inactive),1.03 (inactive),1 (inactive),0.999 (inactive),1.01 (inactive),0.999 (inactive),1.01 (inactive)
CC(C)(C)NCC(O)c1ccccc1Cl (stereo not drawn) [Tulobuterol hydrochloride],1.21,1.07,1,0.927,1.04 (inactive),1.08 (inactive),0.664 (inactive),1.07 (inactive),1.01 (inactive),0.968 (inactive),0.99 (inactive),0.653 (inactive)
O=C(O)c1nc(Cl)ccc1Cl,0.915,1.09,1.01,0.95,1.01 (inactive),0.99 (inactive),0.915 (inactive),0.975 (inactive),0.98 (inactive),0.963 (inactive),0.983 (inactive),1.02 (inactive)
C#C[C@]1(O)CC[C@H]2[C@@H]3CCC4=CC(=O)CC[C@]4(C)[C@H]3CC[C@@]21C [Ethisterone],0.939,1.07,1.01,0.986,1.05 (inactive),1.02 (inactive),1 (inactive),1.03 (inactive),1.04 (inactive),0.988 (inactive),0.997 (inactive),1.04 (inactive)

# From the supplement of paper PMC12494721
